The panel holds about 83,000 compounds, 20% with a hit somewhere; the sample as a whole holds those more often.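 Assay: single dose, 48 h. Readout: percent growth (0 = no net growth; negative = cell death). Active: <10.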 Values without a mark were called inactive. Calls of active or inactive are those of the source.

The assay concerns NCI-H322M lung. Briefly: NCI-60 one-dose screen, 48 h (100 = growth as untreated, 0 = no growth, -100 = all killed). Particulars: 10 µM.
In the case of `COC(=O)CC1CC1C1Cc2c(nc(N(C)S(C)(=O)=O)nc2C(C)C)-c2ccc(F)cc21` (configuration not stated), the growth was 96.8%.

Regarding `CN1CCN(c2ccc(Nc3nc(N4CCN(S(=O)(=O)c5ccc(Cl)cc5)CC4)c4sccc4n3)cc2)CC1`, the growth was 74.5%.

Take `Cc1ccc(-c2ccc(SCC(=O)Nc3ccc(Cl)c(C(F)(F)F)c3)nn2)cc1`: the growth was 90.1%.

Regarding `Oc1ccc(/C=C2\CCCc3cc4ccc(O)cc4[o+]c32)c(O)c1`, the growth was 63.3%.

Regarding `O=C(Nc1ccc(F)c(Cl)c1)c1cc(-c2ccc(F)cc2F)ccc1O`, the growth was 2.57% (active).

Take `CCN1CCN(c2ccc(NC(=O)Nc3ccc4c(c3F)CCN4c3ccnc(C(=O)NC)c3)cc2C(F)(F)F)CC1`: the growth was 90.5%.

With `O=C(CS(=O)(=O)c1oc(-c2ccc(Cl)cc2)nc1S(=O)(=O)c1ccccc1)N1CCCC1`, the growth is 83.9%.

Turning to `C=C(C)[C@@H]1CC[C@]2(C)[C@H](CC=C3[C@@H]4CC(C)(C)CC[C@]4(C(=O)N4CCOCC4)CC[C@]32C)[C@@]1(C)CCCN`, the growth was -98.9% (active).

Regarding `COc1ccccc1C(=O)NNC(=O)CSc1nc2c(c(=O)[nH]1)CCCC2`, the growth is 103%.

For the molecule `Cc1ccc(/C(N)=N/c2sc(-c3ccccc3)nc2-c2ccccc2)cc1`, the growth is 90.2%.

`O=C(COc1ccc(NC(=O)Nc2ccc(Cl)cc2)cc1)N=Nc1c(O)[nH]c2ccc([N+](=O)[O-])cc12`: the growth was 53.3%.

As to `COc1cc(/C=C/C(=O)c2cc(OC)c(OC)c(OC)c2)ccc1Oc1nc(Nc2ccc(F)cc2)nc(N(C)C)n1`, the growth is 9.59% (active).

Take `Cc1ccc(CSc2nc(-c3ccc(F)cc3)c(C#N)c(=O)[nH]2)cc1`: the growth is 98.6%.

For the molecule `CCCn1c(O)c(N=Nc2nc(-c3cc4ccccc4oc3=O)cs2)c2cc(Br)ccc21`, the growth was 102%.

Turning to `CN1CCN(Cc2ccc(NC(=O)c3cncc(C#Cc4cnc5ccc(N[C@@H]6CCOC6)nn45)c3)cc2C(F)(F)F)CC1`, the growth was -99.2% (active).

Take `c1ccc(C(=C(c2ccc(OCCN3CCCCC3)cc2)c2ccc(OCCN3CCCCC3)cc2)C2CCCC2)cc1`: the growth was 39.8%.

In the case of `Cc1ccc(-c2cc(C(=O)N=Nc3c(O)[nH]c4ccccc34)c3ccccc3n2)cc1`, the growth is 69.8%.

Regarding `N#Cc1c(NC(=O)c2ccc(C(F)(F)F)cc2)sc2c1CCC(=O)C2`, the growth was 22.3%.

Turning to `CCOC(=O)C1NN(c2ccc(S(N)(=O)=O)cc2)c2nc3nc(-c4cccs4)cc(-c4cccs4)c3c(=O)n21` (configuration not stated), the growth was 99.7%.

As for `Cc1ccc(-c2cc(C(=O)N=Nc3c(O)[nH]c4ccc(Br)cc34)c3ccccc3n2)cc1`, the growth is 80.9%.

As to `CC1(c2ccccc2)NC(=O)N(CC(=O)Nc2ccc(C(=O)/C=C/c3ccc(Cl)cc3)cc2)C1=O` (configuration not stated), the growth was 51.1%.

Turning to `O=C(N/N=C/c1ccc(-c2cccc([N+](=O)[O-])c2)o1)c1[nH]c2ccc(Br)cc2c1-c1ccccc1`, the growth is 54%.

In the case of `CN(C)c1ccc(/C=C/c2nc3ccccc3c(=O)n2CC(=O)Nc2ccc(Cl)cc2)cc1`, the growth was 61.7%.

Take `CCCSc1nc(NC2CC2)c(C#N)c(-c2ccc(OC)cc2)n1`: the growth is 89.3%.

`C=C1CCC2C3(C)COC(c4c(F)cccc4F)OC3CCC2(C)C1CC(O)C1=CCOC1=O` (configuration not stated): the growth is 108%.

Regarding `O=C(N=Nc1c(O)[nH]c2ccc(Br)cc12)c1ccc2nc(-c3ccccc3)[nH]c2c1`, the growth is -62.9% (active).

For the molecule `CS(=O)(=O)Nc1ccc(-c2ccc3c(c2)ncn3-c2ccc(NC(=O)Nc3ccc(Br)cc3)cc2)cc1`, the growth is 15.3%.

As for `COC1=C[C@@]23CCC(=O)N2CCc2cc4c(cc2[C@H]3[C@H]1OC(=O)C(C)(C)O)OCO4`, the growth is 101%.

As for `Cc1cc(C)nc(/N=C(\N)Nc2ccc(S(=O)(=O)Nc3nc(C)cc(C)n3)cc2)n1`, the growth is 106%.

Consider `CC(=O)NS(=O)(=O)c1ccc(NC(=O)CSC2=NC(c3ccccc3)C(C(C)=O)=C(C)N2)cc1` (configuration not stated), for which the growth is 105%.

Consider `COc1cc2c3c(n(CCCNCCO)c(=O)c2cc1OC)-c1nc2c(cc1C3=O)OCO2`, for which the growth was 16.8%.

With `C/C(=C\CC/C=C(\C)CC/C=C(\C)CC[C@@H](O)C(C)(C)O)CC/C=C(\C)CC[C@@H](O)C(C)(C)O`, the growth is 98.1%.

Consider `C=CC(=O)Nc1nc(-c2cccc(NS(=O)(=O)c3cccc4c(N(C)C)cccc34)c2)cs1`, for which the growth is 56.2%.

Regarding `O=C(Nc1ccc(Cl)c(C(F)(F)F)c1)c1cncc(C#Cc2cnc3ccc(N4CCOCC4)nn23)c1`, the growth is 6.5% (active).

Take `O=C(c1ccccc1)n1ccc(-c2cc3cc(Br)ccc3oc2=O)n1`: the growth is 31.1%.

With `Clc1ccc(/C=N/Nc2ncnc3sc4c(c23)CCN(Cc2ccccc2)C4)cc1`, the growth is 22.3%.

As to `Nc1cc(-c2cccc(C(=O)NCc3ccc4c(c3)OCO4)c2)ccn1`, the growth is 111%.

These data come from PubChem BioAssay (NCI).
